Source: PubChem BioAssay (several laboratories)
ADAM10 inh: inhibitors of human ADAM10. recombinant ADAM10, EDANS/DABCYL FRET peptide cleavage, 3 h. inhibition, % at 7 µM. 370,000 tested, 0.62% active. AID 720582;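 active means inhibition above a per-campaign cutoff equal to the mean of compounds falling between control-based bounds plus 3 SD, cut at about 20% in these data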;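 further: 0% = DMSO wells while the 100% control is not disclosed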
CendR NRP1 mod: NRP-1/CendR interaction modulation; O14786; FAM-RPARPAR peptide binding to NRP-1, fluorescence polarization; inhibition, % at 25 µM; 360,000 tested, 0.85% active; AID 602438;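 active means inhibition or corrected inhibition above about 18%, plus a signal ratio from 0.5 to 1.5, limit read from the data, passing the limit was not always enough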
ADAM17 inh: inhibitors of human ADAM17; P78536; recombinant ADAM17, EDANS/DABCYL FRET peptide cleavage; inhibition, % at 6.95 µM; 370,000 tested, 0.83% active;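 active means inhibition above the mean of compounds lying between control limits plus 3 SD, set per campaign, cut at about 8.5% in these data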;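 further: 0% = DMSO-only wells as the low control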
A3G deaminase: blocks human APOBEC3G single-stranded DNA deamination; AID 493012; 330,000 tested, 0.28% active; Q9HC16; recombinant A3G, ssDNA deamination FAM/TAMRA fluorescence; inhibition, % at 20 µM;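 active means inhibition of at least 40% at 20 µM, with no more than 30% in the related APOBEC3A deaminase screen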;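 further: plate controls were DMSO wells with A3G for no effect and wells lacking A3G enzyme for full effect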
Target sequence (Q9HC16 whole entry, looked up): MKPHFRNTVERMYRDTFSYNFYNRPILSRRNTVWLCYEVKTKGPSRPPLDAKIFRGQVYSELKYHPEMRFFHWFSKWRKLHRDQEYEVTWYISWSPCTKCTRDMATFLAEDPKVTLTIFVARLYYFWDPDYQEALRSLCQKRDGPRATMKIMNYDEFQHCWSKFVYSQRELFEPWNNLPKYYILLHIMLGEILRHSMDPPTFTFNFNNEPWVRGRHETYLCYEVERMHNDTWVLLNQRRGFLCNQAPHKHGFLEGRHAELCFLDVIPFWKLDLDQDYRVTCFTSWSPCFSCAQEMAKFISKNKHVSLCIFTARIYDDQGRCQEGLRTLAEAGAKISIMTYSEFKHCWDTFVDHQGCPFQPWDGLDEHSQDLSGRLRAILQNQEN
APOBEC3A inh: blocks human APOBEC3A ssDNA deamination. P31941. recombinant A3A, FAM/TAMRA ssDNA deamination fluorescence. inhibition, % at 20 µM. 330,000 tested, 0.41% active. AID 493011;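 active means at least 40% inhibition at 20 µM here, with at most 30% in a related deaminase screen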;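 further: plate controls were A3A with DMSO for no effect and wells lacking A3A enzyme for full effect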
Numbers without * were called inactive; nt = not tested or not shown. In the library only some 2.4% were active in any assay of this set; here they are far more common.

SMILES	ADAM10 inh	CendR NRP1 mod	ADAM17 inh	A3G deaminase	APOBEC3A inh
Cc1ccn(C(=O)c2cc3c(C)nn(-c4ccccc4)c3s2)n1	nt	28*	nt	-9	-7
C=C1CCN([C@@H](CC(C)C)C(=O)O)S(=O)(=O)c2ccccc21	-3	25*	1	-11	-3
COc1cc(OC)cc(C(=O)N[C@H](C(=O)NC2CCCc3ccccc32)C(C)C)c1 (stereo not given in full)	-7	27*	1	-2	-2
C=CCn1c(Cc2cccs2)nnc1SCC(=O)Nc1cccc2ccccc12	-6	nt	-2	nt	nt
COC1=C[C@H](C(=O)NCc2ccc(Br)cc2)C(C)C(c2ccccc2)CC1=O (stereo not given in full)	6	nt	3	nt	nt
Cc1ccccc1NC(=O)[C@@H]1CC(=O)O[C@@H]1c1ccccc1	-7	nt	0	nt	nt
Cc1cc(S(=O)(=O)c2ccc([N+](=O)[O-])cn2)ccc1Br	4	22*	4	-5	-3
CC(=O)Nc1ccc(-c2ccnc3c2CC(C(=O)Nc2cccnc2)O3)cc1 (stereo not given)	-3	27*	0	nt	nt
O=C(NCc1ccco1)Nc1c(Cl)cc(Cl)cc1Cl	3	nt	-3	nt	nt
CCCCCc1c(C)nc(SCC(=O)O)[nH]c1=O	2	-6	-2	-8	-3
CCCC(=O)NC(c1cccc([N+](=O)[O-])c1)c1ccc2cccnc2c1O (stereo not given)	26*	-13	7	nt	nt
CC(=O)Nc1ccc(Oc2cc(C#N)c(C#N)cc2N2CCOCC2)cc1	-3	41*	1	-5	-1
C[C@@H](NC(=O)c1ccc(C#Cc2cccc(F)c2)cn1)C(C)(C)O	-105	nt	-31	nt	nt
CCCCCCC(=O)N(O)C1CC(=O)N(c2ccc(Cl)cc2)C1=O (stereo not given)	3	5	-1	41*	-5
Oc1ccc(C[C@H]2CN([C@@H](Cc3ccccc3)CN3CCC[C@@H]3CN3C(=S)NC[C@@H]3Cc3ccccc3)C(=S)N2CC2CCCCC2)cc1	-17	16	2	nt	nt
CC1OC2CC(=O)OC2C2=C1C(=O)c1c(O)cccc1C2=O (stereo not given)	-16	38*	-3	nt	nt
Nc1ccn(CC(=O)NCCNc2ccc([N+](=O)[O-])cn2)c(=O)n1	3	28*	4	-7	1
CCC(=O)OCCCN1C(=O)CCC12CCC(C)CC2 (stereo not given)	3	nt	0	nt	nt
O=C(CN1C(=O)c2ccccc2S1(=O)=O)NCCSCc1c(F)cccc1Cl	4	24*	-1	1	3
O=C(C1CCN(S(=O)(=O)c2c(Cl)cccc2Cl)CC1)N1CCCCCCC1	6	8	3	-13	2
CC(C)(C)NC(=O)NC12CC3CC(CC(C3)C1)C2	2	22*	2	-2	3
COc1ccccc1NC(=O)c1ccc(NC(=O)C2CC2)cc1	-4	-4	1	nt	nt
c1ccc(CNn2nnc3ccccc32)cc1	3	23*	0	nt	nt
CN(Cc1ccccc1)C(=O)OCc1cn(Cc2ccccc2Cl)nn1	6	nt	-1	nt	nt
O=C(NNC(=O)c1cccc2ccccc12)c1ccc(Cl)c(Cl)c1	-5	-18	-2	nt	nt
SMILES	ADAM10 inh	CendR NRP1 mod	ADAM17 inh	A3G deaminase	APOBEC3A inh
O=C(CSc1nncs1)NNC(=O)c1ccccc1Br	6	20*	-1	-3	-2
COc1cc(/C=C2\SC(=S)N(CCC(=O)Nc3ccccc3)C2=O)cc(OC)c1OC	-4	-37	-5	0	6
Cc1cccc(C)c1Nc1nnc(SCC(=O)Nc2cc(S(=O)(=O)N3CCCCC3)ccc2Cl)s1	6	26*	2	-9	-4
COC(=O)CCC[C@H](C)[C@@H](NS(=O)(=O)c1ccc(C)cc1)C(C)(C)C	-6	nt	-2	nt	nt
CCCCCCCCN1C(=O)[C@@H](CC(=O)NCc2cccc(C(F)(F)F)c2)C[C@@]2(C(=O)OC)C1=C[C@H](C(C)C)O[C@@H]2C1CC1	0	nt	-1	nt	nt
O=C(Cn1c(-c2cncs2)nc2ccccc21)NC1CCCCC1	-7	nt	2	nt	nt
COc1ccc(C(=O)O/N=C(\N)c2ccccc2)c(OC)c1	3	18*	3	-5	-4
